Measurements as given in the supplement of paper PMC8975748.
Where a name gives a salt, the structure may show the parent alone.

system: Saccharomyces cerevisiae BY4741 SeMeCo community; assay: z-score of subpopulation abundance vs DMSO median, subpopulation auxotrophic for HLM; higher = larger share of this subpopulation than in DMSO controls; settings: 10 µM; 24 h; SM minimal medium; subpopulation (auxotrophy): HLM
Method: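 Fluorescent four-plasmid SeMeCo (self-establishing metabolically cooperating S. cerevisiae BY4741 community; plasmids pH-mRuby2, pL-mWasabi, pU-eCFP, pM-TagRFP657) was grown 24 h in minimal SM medium with each Selleck FDA-approved drug at 10 µM in 384-well plates. Cells were fixed and imaged by high-content confocal microscopy. For each auxotrophic subpopulation (and the prototroph), a z-score gives the deviation from the DMSO vehicle-control population median.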

| Compound | z-score of subpopulation abundance |
| --- | --- |
| C#C[C@]1(O)C=C[C@H]2[C@@H]3CCC4=CC(=O)CC[C@@H]4[C@H]3CC[C@@]21CC [Gestodene] | -0.9 |
| COc1ccc(C(CN(C)C)C2(O)CCCCC2)cc1 (stereo not given) [Venlafaxine] | -0.65 |
| CNC1CC(N)C(O)C(OC2OC(CO)C(O)C3OC4(OC(C(N)CO)C(O)C(O)C4O)OC23)C1O (stereo not given) [Hygromycin B] | -0.02 |
| NC(=O)CN1CCCC1=O [Piracetam] | 1.38 |
| C=C[C@H]1CN2CC[C@H]1C[C@H]2[C@H](O)c1ccnc2ccccc12 [Cinchonidine] | -0.4 |
| O=C(O[C@H]1C[N+]2(CCCOc3ccccc3)CCC1CC2)C(O)(c1cccs1)c1cccs1 [Aclidinium Bromide] | -0.51 |
| COc1ccc(C(CN(C)C)C2(O)CCCCC2)cc1 (stereo not given) [Venlafaxine HCl] | -0.22 |
| CCCN1C[C@H](CSC)C[C@@H]2c3cccc4[nH]cc(c34)C[C@H]21 [Pergolide Mesylate] | -0.43 |
| C[C@@H]1O[C@@H](O[C@H]2C[C@@H](O)[C@]3(CO)[C@H]4[C@H](O)C[C@]5(C)[C@@H](C6=CC(=O)OC6)CC[C@]5(O)[C@@H]4CC[C@]3(O)C2)[C@H](O)[C@H](O)[C@H]1O [Ouabain] | -0.79 |
| CN1[C@@H]2C[C@@H](OC(=O)[C@H](CO)c3ccccc3)C[C@H]1[C@@H]1O[C@@H]12 [Scopolamine HBr trihydrate] | -0.8 |
| CN1[C@@H]2C[C@@H](OC(=O)[C@H](CO)c3ccccc3)C[C@H]1[C@@H]1O[C@@H]12 [Scopolamine HBr] | -0.52 |
| CC(=O)O[C@H]1C[C@@H]2CC[C@@H]3[C@H](CC[C@@]4(C)[C@H]3C[C@H]([N+]3(C)CCCCC3)[C@@H]4OC(C)=O)[C@@]2(C)C[C@@H]1[N+]1(C)CCCCC1 [Pancuronium dibromide] | -0.05 |
| CN1c2ccccc2C(NCCCCCCC(=O)O)c2ccc(Cl)cc2S1(=O)=O (stereo not given) [Tianeptine sodium] | -0.48 |
| Nc1ccncc1 [4-Aminopyridine] | -0.2 |
| COc1cc2c(cc1OC)C1CC(=O)C(CC(C)C)CN1CC2 (stereo not given) [Tetrabenazine (Xenazine)] | 3.78 |
| CC(C)N(CCC(C(N)=O)(c1ccccc1)c1ccccn1)C(C)C (stereo not given) [Disopyramide] | 0.67 |
| CN(C)[C@@H]1C(=O)C(C(N)=O)=C(O)[C@@]2(O)C(=O)C3=C(O)c4c(O)cccc4[C@@](C)(O)[C@H]3C[C@@H]12 [Tetracycline HCl] | -0.42 |
| CC[N+](C)(CC)CCOC(=O)C(O)(c1ccccc1)c1ccccc1 [Methylbenactyzine Bromide] | -1.19 |
| CCC1=C[C@H]2CN3CCc4c([nH]c5ccccc45)[C@](C(=O)OC)(C2)[C@H]13 [Catharanthine] | -0.68 |
| O=C(O[C@H]1C[C@H]2CC[C@@H](C1)[N+]21CCCC1)C(O)(c1ccccc1)c1ccccc1 [Trospium chloride] | 0.01 |

| Compound | z-score of subpopulation abundance |
| --- | --- |
| C=C(C)[C@H]1Cc2c(ccc3c2O[C@@H]2COc4cc(OC)c(OC)cc4[C@@H]2C3=O)O1 [Rotenone (Barbasco)] | 0.69 |
| CN1[C@@H]2CC[C@H]1C[C@@H](OC(=O)[C@H](CO)c1ccccc1)C2 [Hyoscyamine] | 0.11 |
| C[C@@H]1CC[C@H]2[C@@H](C)C(=O)O[C@@H]3O[C@@]4(C)CC[C@@H]1[C@]32OO4 [Artemisinin] | -0.69 |
| CCN1CC2(OC(=O)c3ccccc3NC(C)=O)CCC(OC)C34C1C(CC23)C1(O)CC(OC)C2CC4C1(O)C2OC (stereo not given) [Lappaconitine] | -0.42 |
| CN(C)C(=O)Oc1ccc[n+](C)c1 [Pyridostigmine Bromide] | 0.28 |
| CN(C)[C@@H]1C(=O)C(C(N)=O)=C(O)[C@@]2(O)C(=O)C3=C(O)c4c(O)cccc4[C@@](C)(O)[C@H]3[C@H](O)[C@@H]12 [Oxytetracycline Dihydrate] | -0.22 |
| CN1C(=O)COc2c(C(=O)NC3CN4CCC3CC4)cc(Cl)cc21 (stereo not given) [Azasetron HCl] | 1.29 |
| O=c1cccc2n1C[C@@H]1CNC[C@H]2C1 [Cytisine] | -0.15 |
| C[N+]1(C)[C@@H]2C[C@@H](OC(=O)[C@H](CO)c3ccccc3)C[C@H]1[C@@H]1O[C@@H]12 [Methscopolamine] | 0.13 |
| Cn1cc(C2=C(c3cn(C4CCN(Cc5ccccn5)CC4)c4ccccc34)C(=O)NC2=O)c2ccccc21 | -1.27 |
| CC[C@@]1(O)C(=O)OCc2c1cc1n(c2=O)Cc2cc3ccccc3nc2-1 [Camptothecin] | -0.76 |
| CN[C@@H]1[C@@H](O)[C@@H](O[C@@H]2[C@@H](O)[C@H](O[C@H]3O[C@H]([C@@H](C)O)[C@@H](O)[C@H](O)[C@H]3N)[C@@H](N)C[C@H]2N)OC[C@]1(C)O [Geneticin (G418 Sulfate)] | -0.13 |
| O=[N+]([O-])C(Br)(CO)CO [Bronopol] | -0.88 |
| CCN(CC)CCOC(=O)C(O)(c1ccccc1)c1ccccc1 [Benactyzine hydrochloride] | 0.1 |
| CCN(C)C(=O)Oc1cccc([C@H](C)N(C)C)c1 [Rivastigmine Tartrate] | 0.01 |
| Nc1nc(N)nc(NC2CC2)n1 [Cyromazine] | 0.4 |
| CN(C)[C@@H]1C(=O)C(C(N)=O)=C(O)[C@@]2(O)C(=O)C3=C(O)c4c(O)cccc4[C@@](C)(O)[C@H]3[C@H](O)[C@@H]12 [Oxytetracycline (Terramycin)] | 2.78 |
| CC(NC(C)(C)C)C(=O)c1cccc(Cl)c1 (stereo not given) [Amfebutamone (Bupropion) HCl] | 0.09 |
| CC[C@H]1[C@@H]2C[C@H]3[C@@H]4N(C)c5ccccc5[C@]45C[C@@H]([C@@H]2[C@H]5O)N3[C@@H]1O [Ajmaline] | -0.46 |
| C[N+]12CCC(CC1)C(OC(=O)C(O)(c1ccccc1)c1ccccc1)C2 (stereo not given) [Clidinium Bromide] | -0.26 |
